CYP2C19 inhib: human CYP2C19 inhibition. AID 778. 96,000 tested, 21% active. inhibition, % at 5 µM. CYP2C19 Supersomes, luciferin-H EGE luminescence, 30 min. P33261;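 active = CYP2C19 inhibition above a set limit at 5 µM in the primary screen, cut at about 50% in these data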;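 note: plate controls were negative control wells for no effect and 2.5 mM tranylcypromine positive control for full effect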
Target sequence (P33261 whole entry, looked up): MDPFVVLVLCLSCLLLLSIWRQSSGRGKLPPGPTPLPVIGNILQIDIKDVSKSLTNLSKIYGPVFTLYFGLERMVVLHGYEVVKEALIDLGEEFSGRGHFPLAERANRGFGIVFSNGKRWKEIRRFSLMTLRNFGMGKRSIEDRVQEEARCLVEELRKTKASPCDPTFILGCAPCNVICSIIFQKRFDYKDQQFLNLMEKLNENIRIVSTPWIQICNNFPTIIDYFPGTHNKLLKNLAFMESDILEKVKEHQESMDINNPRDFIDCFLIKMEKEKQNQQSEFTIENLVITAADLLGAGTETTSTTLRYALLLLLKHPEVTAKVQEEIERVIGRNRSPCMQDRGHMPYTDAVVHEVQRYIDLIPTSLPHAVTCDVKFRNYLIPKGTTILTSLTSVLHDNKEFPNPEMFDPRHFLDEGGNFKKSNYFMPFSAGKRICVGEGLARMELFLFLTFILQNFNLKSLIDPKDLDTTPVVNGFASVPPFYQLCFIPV
E-sel TNF inh: TNF alpha driven E-selectin expression inhibition; HUVEC TNFa-induced E-selectin immunofluorescence, high content; inhibition, % at 2 µM; 120,000 tested, 0.71% active; AID 1246;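 active = inhibition above the batch mean plus 3 SD, and confirmed as a hit on visual image review, cut at about 43% in these data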;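 note: 0% = TNF-stimulated DMSO wells and 100% = unstimulated control wells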
cytoskel mod: cytoskeleton assembly modification; HUVEC TNFa F-actin phalloidin imaging, high content; inhibition, % at 2 µM; 91,000 tested, 0.18% active; AID 836;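 active = inhibition above the batch mean plus 3 SD and confirmed as a hit by visual image inspection, cut at about 30% in these data, passing the limit was not always enough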
CYP2C9 inhib: blocks human cytochrome P450 2C9; P11712; CYP2C9 Supersomes, luciferin-H conversion, luminescence; inhibition, % at 5 µM; 96,000 tested, 20% active;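 active = blocking of liver enzyme CYP2C9 beyond about 50% at 5 µM, limit read from the data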
CYP2C19 act: cytochrome P450 2C19 (human) activation | 96,000 tested, under 10 active | activation factor at 5 µM | AID 1025 | recombinant CYP2C19, luciferin-H EGE luminescence; hits give high values; 0 = fully inhibited enzyme, 1 = untreated enzyme | P33261;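 active = activation factor of at least 2 at 5 µM in the primary screen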;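 note: 0 = wells with 2.5 mM tranylcypromine and 1 = vehicle-only wells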
CYP2C9 activ: increases human cytochrome P450 2C9 activity; recombinant CYP2C9, luciferin-H conversion, luminescence; hits give high values; factor 1 = untreated enzyme, 0 = blocked; 96,000 tested, 1.4% active; P11712; activation factor at 5 µM;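 active = activation factor of 2 or more for CYP2C9 at a 5 µM dose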;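 note: 0 = sulfaphenazole-blocked wells and 1 = vehicle-only wells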
Starred values were filed as active, the others as inactive. Compounds with a hit are over-represented: about 22% of the library has one in this group of screens.

Screening Cc1noc(/C=C/N(C)C)c1S(=O)(=O)N1CCCC(C(=O)Nc2ccc3c(c2)OCO3)C1 (stereo not given) returned CYP2C19 inhib 48.5, E-sel TNF inh 40.1, cytoskel mod 14.2, CYP2C9 inhib 67.0*, CYP2C19 act 0.5 and CYP2C9 activ 0.3.
For CC(C)(C)c1nc(SCC(=O)Nc2nc3c(s2)CCCC3)c2ccccc2n1 the results were CYP2C19 inhib -1.1, E-sel TNF inh -0.4, cytoskel mod 14.8, CYP2C9 inhib 30.3, CYP2C19 act 1 and CYP2C9 activ 0.7.
NNC(=O)c1cccc(COc2cccc(Br)c2)c1 was read as CYP2C19 inhib 98.4*, E-sel TNF inh 5.0, cytoskel mod -10.4, CYP2C9 inhib 68.4*, CYP2C19 act 0 and CYP2C9 activ 0.3.
COc1ccc(CCNS(=O)(=O)c2ccc3c(c2)CCN3C(=O)C2CC2)cc1OC was read as CYP2C19 inhib 45.0, E-sel TNF inh -10.9, cytoskel mod -16.3, CYP2C9 inhib 66.4*, CYP2C19 act 0.6 and CYP2C9 activ 0.3.
`COc1ccc(OC)c(C(=O)c2ccc(C(=O)Nc3cccc4ccccc34)cc2)c1` gave E-sel TNF inh 42.0.
Screening CCOc1ccccc1CN1CCN(C2CCN(c3ccccc3F)CC2)CC1CCO (stereo not given) returned E-sel TNF inh 2.7.
`O=C(COc1cc(Cl)c(Cl)cc1Cl)Nn1cnnc1` gave CYP2C19 inhib 96.4*, E-sel TNF inh 3.8, cytoskel mod 15.2, CYP2C9 inhib 81.9*, CYP2C19 act 0 and CYP2C9 activ 0.2.
`O=C(c1ccccc1)c1cc2ccc(O)cc2oc1=O` gave CYP2C19 inhib 93.4*, E-sel TNF inh 16.6, cytoskel mod 6.6, CYP2C9 inhib 79.7*, CYP2C19 act 0.1 and CYP2C9 activ 0.2.
CCOC(=O)CC(=O)CSc1nc(-c2cccnc2)ccc1C#N was read as CYP2C19 inhib 30.5, E-sel TNF inh -17.0, cytoskel mod -1.9, CYP2C9 inhib 34.1, CYP2C19 act 0.7 and CYP2C9 activ 0.7.
`Cn1c(SCc2cccc(C(F)(F)F)c2)nnc1-c1ccco1` gave CYP2C19 inhib 71.8*, E-sel TNF inh -6.2, cytoskel mod -3.5, CYP2C9 inhib 13.7, CYP2C19 act 0.3 and CYP2C9 activ 0.9.
For c1ccc(CC(Nc2ccccn2)c2ccccc2)cc1 (stereo not given) the results were E-sel TNF inh -15.3.
CCOC(=O)c1c(C)[nH]c(C)c1C(=O)CSc1nnc(-c2ccc(OC(F)F)cc2)o1 was read as CYP2C19 inhib 19.4, E-sel TNF inh 4.8, cytoskel mod -23.9, CYP2C9 inhib 33.4, CYP2C19 act 0.8 and CYP2C9 activ 0.7.
`CCCCn1c(N2CCC(Cc3ccccc3)CC2)nc2c1c(=O)[nH]c(=O)n2C` gave CYP2C19 inhib 65.6*, cytoskel mod 11.8, CYP2C9 inhib 49.7, CYP2C19 act 0.3 and CYP2C9 activ 0.5.
For CCc1cc(-c2n[nH]c(=S)n2C(C)c2ccccc2)cs1 (stereo not given) the results were CYP2C19 inhib 81.5*, E-sel TNF inh -15.8, cytoskel mod 6.5, CYP2C9 inhib 86.9*, CYP2C19 act 0.2 and CYP2C9 activ 0.1.
Screening CC(C)C(=O)Nc1cccc(C(=O)Nc2cc([N+](=O)[O-])ccc2F)c1 returned E-sel TNF inh 6.7.
O=C(NC1CC2CCCC(C1)N2C(=O)Nc1ccccc1)c1ccncc1 (stereo not given) was read as CYP2C19 inhib 91.5*, cytoskel mod -4.7, CYP2C9 inhib 40.4, CYP2C19 act 0.1 and CYP2C9 activ 0.6.
`CCOc1ccc(OCc2ccc(C(=O)NCc3ccncc3)o2)cc1` gave CYP2C19 inhib 91.9*, E-sel TNF inh -7.4, cytoskel mod 13.0, CYP2C9 inhib 79.9*, CYP2C19 act 0.1 and CYP2C9 activ 0.2.
Screening CCOC(=O)c1cnc(SC)nc1Oc1cccc(NS(=O)(=O)c2ccc(Cl)cc2)c1 returned E-sel TNF inh 2.1 and cytoskel mod 18.9.
Cc1nc2ccc(S(=O)(=O)NCC(=O)NCCN3CCCCCC3)cc2s1 was read as CYP2C19 inhib 5.8, cytoskel mod -7.9, CYP2C9 inhib 8.5, CYP2C19 act 0.9 and CYP2C9 activ 0.9.

Source: PubChem BioAssay
